# Experimental data: PubChem BioAssay AID624094 (National Center for Advancing Translational Sciences (NCATS), 2012)
# Inconclusive results are not listed. A number with no mark means an inactive call. The source made the active and inactive calls. Calls follow the shape of the dose curve; as a rule, active = well fitted inhibition curve with a large enough effect; inconclusive = small, poorly fitted or top-dose-only effect; inactive = flat fitted curve, though single readings scatter.
# Target: Dual specificity protein kinase CLK4 (Homo sapiens) (UniProt Q9HAZ1)
# Assay: Confirmation Assay for Inhibitors of Clk4 (Kinase-Glo Assay): KU probe
# Conditions: recombinant Clk4, Kinase-Glo ATP luminescence; series mostly up to 76.9 µM; activity, negative = inhibition: at the top concentration
# Description: NIH Molecular Libraries Probe Production Centers Network [MLPCN] NIH Chemical Genomics Center [NCGC] MLPCN Grant: 1R03MH084827-01 Assay Submitter (PI): Tom Misteli NCGC Assay Overview: Clk4 (Invitrogen, cat# PV3839) was assayed using ATP and the RS repeat peptide (AnaSpec cat # 61722) as substrates. Following the Clk4 reaction, the remaining ATP levels were detected using Promega Kinase-Glo technology wherein the remaining ATP from the kinase reaction is detected using Ultra-Glo luciferase and D-luciferin which generates a bioluminescence signal from the ATP.
# NCGC Assay Protocol Summary: Two uL/well of substrate-buffer solution (100 uM RS peptide, 1 uM ATP, 25 mM Tris pH7.5, 10 mM MgCl2, 0.5 mM EGTA, 2.5 mM DTT, 0.01% Triton X-100 final concentration) was dispensed into 1536-well, assay plates (Greiner, solid white medium-binding plates) with Aurora Discovery BioRAPTR Flying Reagent Dispenser (FRD; Beckton-Dickenson). Using a Kalypsys pin tool equipped with a 1536-pin tool, 23 nL of compound solution was transferred to the assay plate. One uL/ well Clk4-buffer solution (25 nM Clk4, 25 mM Tris pH 7.5, 10 mM MgCl2, 0.5 mM EGTA, 2.5 mM DTT, 0.01% Triton X-100, final concentrations) was then added using the FRD yielding a total kinase reaction volume of 3 uL/ well. After 4.5 hours of room temperature incubation, 3 uL Kinase-Glo reagent was added for a final assay volume of 6 uL/ well. Luminescence was detected with the ViewLux plate reader (Perkin Elmer, Waltham, MA) after 5 min incubation using a 5 second exposure time and 2x binning.
# Sequence of Dual specificity protein kinase CLK4 (Homo sapiens) (Q9HAZ1 whole entry, looked up): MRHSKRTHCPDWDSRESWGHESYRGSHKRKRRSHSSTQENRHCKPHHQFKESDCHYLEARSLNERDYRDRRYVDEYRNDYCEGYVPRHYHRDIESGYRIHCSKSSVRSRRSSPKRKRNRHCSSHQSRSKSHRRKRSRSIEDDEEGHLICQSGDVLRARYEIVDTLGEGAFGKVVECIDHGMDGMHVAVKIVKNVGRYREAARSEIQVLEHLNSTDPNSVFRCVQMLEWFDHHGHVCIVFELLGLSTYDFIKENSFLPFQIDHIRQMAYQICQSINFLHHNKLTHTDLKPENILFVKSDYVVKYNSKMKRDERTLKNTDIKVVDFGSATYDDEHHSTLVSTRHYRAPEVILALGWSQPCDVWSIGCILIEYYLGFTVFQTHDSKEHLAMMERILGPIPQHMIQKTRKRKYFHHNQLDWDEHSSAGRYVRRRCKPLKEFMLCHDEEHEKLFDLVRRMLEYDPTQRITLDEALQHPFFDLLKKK
Compound,Potency,"activity, negative = inhibition [%]"
c1cncc(CNc2ccnc(-c3ccc4cn[nH]c4c3)n2)c1,0.292 µM (active),–
Clc1ccc(CNc2nccc(-c3ccc4[nH]ncc4c3)n2)cc1Cl,0.026 µM (active),–
Fc1cc(CNc2ccnc(-c3ccc4c(c3)OCO4)n2)ccc1Cl,13 µM (active),–
CCCN(C)c1ncnc2ccc(-c3ccc4c(c3)OCO4)cc12,0.0582 µM (active),–
Clc1ccc(CNc2cc(-c3ccc4c(c3)OCO4)ncn2)cc1,2.32 µM (active),–
COc1cccc(-c2nccc(NCc3ccc(C)cc3)n2)c1,23.2 µM (active),–
CCCNc1ncnc2ccc(-c3ccc4c(c3)OCO4)cc12,0.0582 µM (active),–
COc1ccc(CNc2ccnc(-c3c(C)noc3C)n2)cc1,–,-2.38
c1cncc(CNc2nccc(-c3ccc4[nH]ncc4c3)n2)c1,0.026 µM (active),–
Clc1ccc(CNc2nccc(-c3ccc4cn[nH]c4c3)n2)cc1Cl,5.82 µM (active),–
Clc1cc(Cl)cc(CNc2ncncc2-c2ccc3c(c2)OCO3)c1,0.13 µM (active),–
COc1ccc(-c2ccnc(NCc3ccc(Cl)c(Cl)c3)n2)cc1OC,26 µM (active),–
CN(CC1CCCCC1)c1ncnc2ccc(-c3ccc4c(c3)OCO4)cc12,0.184 µM (active),–
Clc1ccc(CNc2nccc(-c3ccc4c(c3)OCCO4)n2)cc1Cl,0.116 µM (active),–
CC(C)(C)CNc1ncnc2ccc(-c3ccc(C(=O)O)o3)cc12,0.463 µM (active),–
CN(CC1CCCCO1)c1ncnc2ccc(-c3ccc4c(c3)OCO4)cc12 (stereo not given),0.0463 µM (active),–
CCN(C)c1ncnc2ccc(-c3ccc4c(c3)OCO4)cc12,0.0368 µM (active),–
Fc1ccc(CNc2ccnc(-c3ccc4c(c3)OCO4)n2)cc1Br,13 µM (active),–
CN(C)c1ccc(-c2nccc(NCc3ccc(Cl)cc3)n2)cc1,–,-6.08
Cc1c(-c2ccnc(Nc3cc(Br)cc(C(F)(F)F)c3)n2)sc(=O)n1C,0.0519 µM (active),–

Compound,Potency,"activity, negative = inhibition [%]"
COc1ccc(-c2nccc(NCc3ccc(Cl)c(Cl)c3)n2)cc1,11.6 µM (active),–
Clc1cc(CNc2ccnc(-c3ccc4c(c3)OCO4)n2)ccn1,3.68 µM (active),–
c1cc(-c2ccoc2)nc(-c2ccc3c(c2)OCO3)n1,4.12 µM (active),–
c1cc(-c2ccc3c(c2)OCO3)nc(Nc2ccc3c(c2)OCO3)n1,0.116 µM (active),–
Cc1c(-c2ccnc(NCc3ccc(Cl)cc3)n2)sc(=O)n1C,0.0582 µM (active),–
c1nc(NCCC2CCCO2)c2cc(-c3ccc4c(c3)OCO4)ccc2n1 (stereo not given),0.0519 µM (active),–
CCNC(=O)c1ccc(-c2ccc3ncnc(NCC4CCCO4)c3c2)o1 (stereo not given),0.328 µM (active),–
CN(C)c1ccc(-c2ncccn2)cc1,–,-17.6
COc1cccc(-c2ccnc(NCc3ccc(Cl)c(Cl)c3)n2)c1,3.68 µM (active),–
O=c1cnc2cnc(Nc3ccccc3)nc2n1CCc1ccccc1,0.184 µM (active),–
Clc1ccc(CNc2ccnc(-c3cccnc3)n2)cc1,16.4 µM (active),–
c1coc(CNc2ncnc3ccc(-c4ccc5c(c4)OCO5)cc23)c1,0.0463 µM (active),–
COc1ccc(CNc2ccnc(-c3ccc(N(C)C)cc3)n2)cc1,–,-2.14
O=C(O)c1ccc(-c2ccc3ncnc(N4CCOCC4)c3c2)o1,0.582 µM (active),–
O=C(O)c1ccc(-c2ccc3ncnc(NCc4nccs4)c3c2)o1,0.923 µM (active),–
c1cncc(CNc2nccc(-c3ccc4c(c3)OCO4)n2)c1,0.0232 µM (active),–
COc1ccc(-c2ccnc(NCc3ccc(Cl)c(Cl)c3)n2)cc1,0.184 µM (active),–
c1nc(NCC2CCCCC2)c2cc(-c3ccc4c(c3)OCO4)ccc2n1,0.0654 µM (active),–
Cc1csc(CNc2ncnc3ccc(-c4ccc(CO)o4)cc23)n1,0.923 µM (active),–
c1coc(-c2ccnc(-c3ccc4c(c3)OCO4)n2)c1,8.23 µM (active),–
